What was measured:
[1] = biological target: T1, Serine/threonine-protein kinase TBK1 (Homo sapiens) (UniProt Q9UHD2); settings: at 10 µM
T1 sequence (whole entry): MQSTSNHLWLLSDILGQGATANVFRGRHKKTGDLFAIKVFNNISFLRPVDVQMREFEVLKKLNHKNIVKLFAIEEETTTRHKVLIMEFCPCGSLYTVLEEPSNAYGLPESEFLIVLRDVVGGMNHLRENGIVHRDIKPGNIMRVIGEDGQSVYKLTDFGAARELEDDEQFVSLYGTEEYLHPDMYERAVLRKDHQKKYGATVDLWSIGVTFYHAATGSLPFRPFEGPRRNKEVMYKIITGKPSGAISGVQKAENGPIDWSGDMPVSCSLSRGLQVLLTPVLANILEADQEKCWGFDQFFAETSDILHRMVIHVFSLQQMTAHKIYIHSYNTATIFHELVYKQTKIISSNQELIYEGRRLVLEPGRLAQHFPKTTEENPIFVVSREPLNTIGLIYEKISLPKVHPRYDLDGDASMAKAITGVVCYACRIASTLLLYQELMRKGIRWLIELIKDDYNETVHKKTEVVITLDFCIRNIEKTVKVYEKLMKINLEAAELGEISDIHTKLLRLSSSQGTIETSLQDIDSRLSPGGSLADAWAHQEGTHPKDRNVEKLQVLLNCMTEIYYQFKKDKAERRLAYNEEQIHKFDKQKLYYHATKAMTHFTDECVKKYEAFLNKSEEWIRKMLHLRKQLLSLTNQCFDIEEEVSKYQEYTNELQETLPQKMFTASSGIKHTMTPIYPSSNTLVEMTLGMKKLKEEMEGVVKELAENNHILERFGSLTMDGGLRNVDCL

[2] = biological target: T2, TGF-beta receptor type-1 (Homo sapiens) (UniProt P36897); settings: at 1 µM
T2 sequence (whole entry): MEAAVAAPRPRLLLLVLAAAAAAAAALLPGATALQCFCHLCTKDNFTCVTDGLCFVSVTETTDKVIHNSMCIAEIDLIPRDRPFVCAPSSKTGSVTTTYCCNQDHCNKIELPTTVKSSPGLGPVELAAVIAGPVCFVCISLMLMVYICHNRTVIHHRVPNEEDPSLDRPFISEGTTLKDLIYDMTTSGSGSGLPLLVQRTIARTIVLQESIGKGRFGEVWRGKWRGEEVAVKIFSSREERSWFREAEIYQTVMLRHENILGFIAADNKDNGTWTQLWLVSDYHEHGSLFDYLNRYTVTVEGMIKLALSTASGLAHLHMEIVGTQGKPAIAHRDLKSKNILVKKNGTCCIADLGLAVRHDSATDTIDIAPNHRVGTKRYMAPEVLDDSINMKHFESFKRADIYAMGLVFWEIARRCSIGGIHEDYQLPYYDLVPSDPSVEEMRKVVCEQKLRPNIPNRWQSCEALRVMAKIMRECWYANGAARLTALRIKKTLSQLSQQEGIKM

[3] = biological target: T2, TGF-beta receptor type-1 (Homo sapiens); settings: at 10 µM
[4] = biological target: Insulin-like growth factor 1 receptor (Homo sapiens) (UniProt P08069); settings: at 1 µM
[5] = biological target: T3, Inhibitor of nuclear factor kappa-B kinase subunit beta (Homo sapiens) (UniProt O14920); settings: at 1 µM
T3 sequence (whole entry): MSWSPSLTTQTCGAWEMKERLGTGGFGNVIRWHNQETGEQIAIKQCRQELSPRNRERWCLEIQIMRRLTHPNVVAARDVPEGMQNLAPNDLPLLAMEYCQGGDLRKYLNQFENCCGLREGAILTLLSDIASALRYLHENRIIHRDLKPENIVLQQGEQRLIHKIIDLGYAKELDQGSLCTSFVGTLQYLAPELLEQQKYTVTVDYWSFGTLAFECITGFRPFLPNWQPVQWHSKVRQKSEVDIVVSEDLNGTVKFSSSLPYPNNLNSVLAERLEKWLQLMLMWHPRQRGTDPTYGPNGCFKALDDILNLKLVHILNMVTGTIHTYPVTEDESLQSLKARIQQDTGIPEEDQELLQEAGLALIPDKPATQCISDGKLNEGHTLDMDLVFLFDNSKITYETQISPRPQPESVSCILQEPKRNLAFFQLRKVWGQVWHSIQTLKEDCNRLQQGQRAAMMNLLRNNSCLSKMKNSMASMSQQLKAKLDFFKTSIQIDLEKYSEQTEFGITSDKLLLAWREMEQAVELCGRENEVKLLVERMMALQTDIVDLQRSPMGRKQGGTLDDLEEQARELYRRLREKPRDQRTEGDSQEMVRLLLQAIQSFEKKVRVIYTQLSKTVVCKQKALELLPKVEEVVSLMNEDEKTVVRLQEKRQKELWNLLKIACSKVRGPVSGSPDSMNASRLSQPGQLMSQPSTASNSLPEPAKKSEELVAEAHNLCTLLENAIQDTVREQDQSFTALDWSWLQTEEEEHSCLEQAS

[6] = biological target: T3, Inhibitor of nuclear factor kappa-B kinase subunit beta (Homo sapiens); settings: at 10 µM
[7] = biological target: Insulin receptor (Homo sapiens) (UniProt P06213); settings: at 1 µM
[8] = biological target: Insulin receptor (Homo sapiens) (UniProt P06213); settings: at 10 µM
[9] = biological target: Insulin receptor (Homo sapiens) (UniProt P06213); settings: at 10 µM; remark: listed apart in the source
[10] = biological target: Interleukin-1 receptor-associated kinase 1 (Homo sapiens) (UniProt P51617); settings: at 1 µM
[11] = biological target: Interleukin-1 receptor-associated kinase 1 (Homo sapiens) (UniProt P51617); settings: at 10 µM
[12] = biological target: T4, Interleukin-1 receptor-associated kinase 4 (Homo sapiens) (UniProt Q9NWZ3); settings: at 1 µM
T4 sequence (whole entry): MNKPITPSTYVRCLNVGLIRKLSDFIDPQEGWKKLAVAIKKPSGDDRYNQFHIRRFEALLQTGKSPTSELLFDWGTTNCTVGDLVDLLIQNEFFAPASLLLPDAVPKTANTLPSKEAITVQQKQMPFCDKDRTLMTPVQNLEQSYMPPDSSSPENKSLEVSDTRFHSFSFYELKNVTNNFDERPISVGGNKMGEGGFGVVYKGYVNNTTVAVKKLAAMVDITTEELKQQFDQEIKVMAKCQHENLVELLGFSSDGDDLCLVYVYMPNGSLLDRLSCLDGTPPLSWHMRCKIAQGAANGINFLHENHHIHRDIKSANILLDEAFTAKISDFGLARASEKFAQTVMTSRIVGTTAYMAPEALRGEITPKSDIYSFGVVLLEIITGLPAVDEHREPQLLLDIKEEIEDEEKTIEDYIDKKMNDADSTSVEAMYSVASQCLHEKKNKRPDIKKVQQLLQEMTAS

[13] = biological target: T4, Interleukin-1 receptor-associated kinase 4 (Homo sapiens); settings: at 10 µM
[14] = biological target: Insulin receptor-related protein (Homo sapiens) (UniProt P14616); settings: at 1 µM
[15] = biological target: Insulin receptor-related protein (Homo sapiens) (UniProt P14616); settings: at 10 µM
[16] = biological target: T5, Tyrosine-protein kinase ITK/TSK (Homo sapiens) (UniProt Q08881); settings: at 1 µM
T5 sequence (whole entry): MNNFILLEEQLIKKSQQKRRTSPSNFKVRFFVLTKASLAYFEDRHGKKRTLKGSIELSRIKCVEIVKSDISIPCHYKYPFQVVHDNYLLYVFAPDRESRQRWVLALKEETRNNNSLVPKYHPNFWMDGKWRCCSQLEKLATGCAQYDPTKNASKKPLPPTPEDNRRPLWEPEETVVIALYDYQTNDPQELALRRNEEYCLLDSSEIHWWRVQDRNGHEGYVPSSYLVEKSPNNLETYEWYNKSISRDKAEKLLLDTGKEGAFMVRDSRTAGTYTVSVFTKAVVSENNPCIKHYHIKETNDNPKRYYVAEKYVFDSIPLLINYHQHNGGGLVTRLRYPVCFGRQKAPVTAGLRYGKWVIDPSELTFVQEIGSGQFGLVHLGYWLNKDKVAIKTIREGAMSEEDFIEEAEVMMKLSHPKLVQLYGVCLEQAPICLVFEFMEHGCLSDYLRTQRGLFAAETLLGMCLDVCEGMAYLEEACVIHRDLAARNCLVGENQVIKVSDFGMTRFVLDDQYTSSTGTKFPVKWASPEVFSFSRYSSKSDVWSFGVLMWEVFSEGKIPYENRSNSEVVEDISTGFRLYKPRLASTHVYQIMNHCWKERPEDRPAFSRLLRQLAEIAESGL

[17] = biological target: Insulin-like growth factor 1 receptor (Homo sapiens) (UniProt P08069); settings: at 10 µM
[18] = biological target: T6, Inhibitor of nuclear factor kappa-B kinase subunit alpha (Homo sapiens) (UniProt O15111); settings: at 1 µM
T6 sequence (whole entry): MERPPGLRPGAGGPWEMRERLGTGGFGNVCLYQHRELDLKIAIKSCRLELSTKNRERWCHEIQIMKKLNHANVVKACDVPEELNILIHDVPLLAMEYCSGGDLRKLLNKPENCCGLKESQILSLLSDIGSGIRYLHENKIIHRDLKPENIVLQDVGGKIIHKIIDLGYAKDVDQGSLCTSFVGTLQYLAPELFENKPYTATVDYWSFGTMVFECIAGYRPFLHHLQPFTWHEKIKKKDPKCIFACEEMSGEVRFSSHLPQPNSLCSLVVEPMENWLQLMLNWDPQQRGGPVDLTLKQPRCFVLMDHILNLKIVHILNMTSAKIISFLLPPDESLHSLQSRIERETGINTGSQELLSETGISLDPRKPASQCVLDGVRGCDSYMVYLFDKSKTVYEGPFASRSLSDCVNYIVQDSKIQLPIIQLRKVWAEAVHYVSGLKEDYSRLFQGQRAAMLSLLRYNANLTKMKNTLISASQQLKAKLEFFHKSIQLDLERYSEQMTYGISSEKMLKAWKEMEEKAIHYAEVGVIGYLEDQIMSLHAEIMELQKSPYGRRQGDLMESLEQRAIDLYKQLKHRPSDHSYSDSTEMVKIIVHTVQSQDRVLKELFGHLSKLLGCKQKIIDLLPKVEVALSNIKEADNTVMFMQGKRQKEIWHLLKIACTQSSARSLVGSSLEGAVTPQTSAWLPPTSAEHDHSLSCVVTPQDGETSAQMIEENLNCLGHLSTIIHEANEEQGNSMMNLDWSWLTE

[19] = biological target: T6, Inhibitor of nuclear factor kappa-B kinase subunit alpha (Homo sapiens); settings: at 10 µM
[20] = biological target: Insulin receptor (Homo sapiens) (UniProt P06213); settings: at 1 µM; remark: listed apart in the source

Sequence of Interleukin-1 receptor-associated kinase 1 (Homo sapiens) (P51617 whole entry, looked up): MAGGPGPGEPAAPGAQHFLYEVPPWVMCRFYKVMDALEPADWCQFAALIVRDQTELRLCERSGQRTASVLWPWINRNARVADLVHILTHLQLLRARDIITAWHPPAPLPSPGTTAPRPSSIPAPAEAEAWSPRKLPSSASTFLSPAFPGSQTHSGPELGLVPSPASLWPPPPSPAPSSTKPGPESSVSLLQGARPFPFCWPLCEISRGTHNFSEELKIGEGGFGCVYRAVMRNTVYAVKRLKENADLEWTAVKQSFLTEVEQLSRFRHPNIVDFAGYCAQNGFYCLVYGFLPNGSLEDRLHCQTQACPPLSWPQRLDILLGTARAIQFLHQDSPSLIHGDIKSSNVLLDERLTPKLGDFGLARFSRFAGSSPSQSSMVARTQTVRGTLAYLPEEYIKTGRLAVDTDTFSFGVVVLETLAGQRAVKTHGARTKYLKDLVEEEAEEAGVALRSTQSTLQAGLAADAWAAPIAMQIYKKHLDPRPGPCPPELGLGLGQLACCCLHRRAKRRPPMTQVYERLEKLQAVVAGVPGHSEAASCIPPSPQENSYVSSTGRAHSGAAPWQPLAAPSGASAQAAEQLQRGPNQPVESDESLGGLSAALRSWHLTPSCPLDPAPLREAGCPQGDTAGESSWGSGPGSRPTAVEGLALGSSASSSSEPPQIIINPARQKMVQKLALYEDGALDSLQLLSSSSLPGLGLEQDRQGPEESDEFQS
Sequence of Insulin-like growth factor 1 receptor (Homo sapiens) (P08069 31-736 limits assumed): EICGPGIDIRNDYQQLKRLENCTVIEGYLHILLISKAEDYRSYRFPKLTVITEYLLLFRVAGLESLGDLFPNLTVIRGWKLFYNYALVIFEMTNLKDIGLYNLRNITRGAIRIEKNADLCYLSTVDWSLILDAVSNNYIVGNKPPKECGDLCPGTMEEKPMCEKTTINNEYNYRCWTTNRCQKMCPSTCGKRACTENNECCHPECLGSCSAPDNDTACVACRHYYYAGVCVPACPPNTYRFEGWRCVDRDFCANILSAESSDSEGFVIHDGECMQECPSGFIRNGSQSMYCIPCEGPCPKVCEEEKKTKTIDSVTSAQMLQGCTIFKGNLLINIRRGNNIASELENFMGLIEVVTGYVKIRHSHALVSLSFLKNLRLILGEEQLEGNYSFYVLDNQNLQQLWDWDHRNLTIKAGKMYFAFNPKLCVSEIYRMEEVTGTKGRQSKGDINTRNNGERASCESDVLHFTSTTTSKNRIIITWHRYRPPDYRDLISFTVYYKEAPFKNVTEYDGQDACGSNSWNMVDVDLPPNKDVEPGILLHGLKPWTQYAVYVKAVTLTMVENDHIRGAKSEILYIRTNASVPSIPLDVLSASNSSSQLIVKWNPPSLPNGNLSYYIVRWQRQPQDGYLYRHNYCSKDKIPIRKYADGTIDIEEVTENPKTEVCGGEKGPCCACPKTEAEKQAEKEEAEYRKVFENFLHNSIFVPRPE
Sequence of Insulin-like growth factor 1 receptor (Homo sapiens) (P08069 741-1367 limits assumed): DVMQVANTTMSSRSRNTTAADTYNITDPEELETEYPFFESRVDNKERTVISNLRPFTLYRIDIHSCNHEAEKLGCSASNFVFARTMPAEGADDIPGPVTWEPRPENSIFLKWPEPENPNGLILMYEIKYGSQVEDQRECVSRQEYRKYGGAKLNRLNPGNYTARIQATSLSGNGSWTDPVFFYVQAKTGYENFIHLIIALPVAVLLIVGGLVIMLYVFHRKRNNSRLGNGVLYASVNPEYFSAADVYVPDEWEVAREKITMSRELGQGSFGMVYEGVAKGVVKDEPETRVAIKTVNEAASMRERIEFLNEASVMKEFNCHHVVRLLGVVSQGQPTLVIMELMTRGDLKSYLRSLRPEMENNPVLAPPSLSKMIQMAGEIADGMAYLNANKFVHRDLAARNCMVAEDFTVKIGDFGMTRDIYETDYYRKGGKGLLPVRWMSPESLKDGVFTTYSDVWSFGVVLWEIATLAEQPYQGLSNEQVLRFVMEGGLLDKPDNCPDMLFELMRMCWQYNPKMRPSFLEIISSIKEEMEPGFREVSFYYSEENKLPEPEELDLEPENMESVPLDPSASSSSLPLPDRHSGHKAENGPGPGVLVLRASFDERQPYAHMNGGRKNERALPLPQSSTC
Sequence of Insulin receptor (Homo sapiens) (P06213 28-758 limits assumed): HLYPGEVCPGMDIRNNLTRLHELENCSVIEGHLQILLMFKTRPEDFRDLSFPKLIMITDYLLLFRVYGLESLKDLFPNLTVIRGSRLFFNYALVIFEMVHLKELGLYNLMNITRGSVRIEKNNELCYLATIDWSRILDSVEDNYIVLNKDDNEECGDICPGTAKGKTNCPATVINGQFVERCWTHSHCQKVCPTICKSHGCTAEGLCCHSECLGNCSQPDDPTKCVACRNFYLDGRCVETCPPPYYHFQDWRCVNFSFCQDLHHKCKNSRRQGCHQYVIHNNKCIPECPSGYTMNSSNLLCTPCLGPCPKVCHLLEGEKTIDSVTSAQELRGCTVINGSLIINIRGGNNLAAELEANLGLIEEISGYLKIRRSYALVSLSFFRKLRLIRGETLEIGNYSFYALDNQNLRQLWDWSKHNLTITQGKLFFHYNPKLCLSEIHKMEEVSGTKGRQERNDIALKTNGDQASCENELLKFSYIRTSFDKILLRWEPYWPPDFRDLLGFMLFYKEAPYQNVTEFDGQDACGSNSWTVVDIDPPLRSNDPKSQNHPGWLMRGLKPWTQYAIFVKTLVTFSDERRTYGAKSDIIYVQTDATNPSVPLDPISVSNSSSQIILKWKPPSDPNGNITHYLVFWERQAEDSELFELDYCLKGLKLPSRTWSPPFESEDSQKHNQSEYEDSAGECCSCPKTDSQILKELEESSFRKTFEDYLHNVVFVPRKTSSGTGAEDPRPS
Sequence of Insulin receptor (Homo sapiens) (P06213 763-1382 limits assumed): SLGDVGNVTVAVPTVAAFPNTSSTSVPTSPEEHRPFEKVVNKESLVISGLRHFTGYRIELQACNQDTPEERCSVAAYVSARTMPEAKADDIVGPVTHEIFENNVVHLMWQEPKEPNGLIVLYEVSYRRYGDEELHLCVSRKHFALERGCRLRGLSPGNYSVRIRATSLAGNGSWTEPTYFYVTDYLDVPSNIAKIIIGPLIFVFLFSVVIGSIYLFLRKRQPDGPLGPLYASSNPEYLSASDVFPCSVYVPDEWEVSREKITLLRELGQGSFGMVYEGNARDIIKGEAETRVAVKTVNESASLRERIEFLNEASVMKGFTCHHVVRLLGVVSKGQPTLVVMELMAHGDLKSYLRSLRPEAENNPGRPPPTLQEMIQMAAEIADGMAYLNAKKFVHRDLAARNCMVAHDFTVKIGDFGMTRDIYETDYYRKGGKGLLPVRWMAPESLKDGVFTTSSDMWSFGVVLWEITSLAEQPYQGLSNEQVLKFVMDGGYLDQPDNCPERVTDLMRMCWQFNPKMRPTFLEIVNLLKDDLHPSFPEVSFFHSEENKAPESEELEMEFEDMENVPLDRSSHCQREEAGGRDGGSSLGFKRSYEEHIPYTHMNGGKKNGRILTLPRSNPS
Sequence of Insulin receptor-related protein (Homo sapiens) (P14616 27-742 limits assumed): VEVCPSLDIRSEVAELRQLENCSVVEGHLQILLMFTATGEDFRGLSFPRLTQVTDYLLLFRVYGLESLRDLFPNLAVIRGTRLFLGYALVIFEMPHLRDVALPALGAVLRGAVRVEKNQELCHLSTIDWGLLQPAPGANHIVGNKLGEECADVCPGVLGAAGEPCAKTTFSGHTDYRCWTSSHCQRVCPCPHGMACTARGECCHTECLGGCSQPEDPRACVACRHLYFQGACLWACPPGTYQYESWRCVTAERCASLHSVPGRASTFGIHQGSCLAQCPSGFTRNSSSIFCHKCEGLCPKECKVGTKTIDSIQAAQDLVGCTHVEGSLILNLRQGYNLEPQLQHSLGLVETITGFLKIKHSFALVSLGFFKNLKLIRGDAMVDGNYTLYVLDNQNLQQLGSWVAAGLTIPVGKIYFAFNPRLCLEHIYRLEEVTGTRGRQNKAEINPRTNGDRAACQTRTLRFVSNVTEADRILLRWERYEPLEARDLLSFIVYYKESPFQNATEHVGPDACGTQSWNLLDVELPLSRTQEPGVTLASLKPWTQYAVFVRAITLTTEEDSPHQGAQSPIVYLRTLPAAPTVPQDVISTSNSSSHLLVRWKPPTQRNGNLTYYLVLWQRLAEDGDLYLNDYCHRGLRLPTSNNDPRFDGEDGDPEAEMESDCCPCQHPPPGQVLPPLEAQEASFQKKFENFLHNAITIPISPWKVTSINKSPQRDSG
Sequence of Insulin receptor-related protein (Homo sapiens) (P14616 747-1297 limits assumed): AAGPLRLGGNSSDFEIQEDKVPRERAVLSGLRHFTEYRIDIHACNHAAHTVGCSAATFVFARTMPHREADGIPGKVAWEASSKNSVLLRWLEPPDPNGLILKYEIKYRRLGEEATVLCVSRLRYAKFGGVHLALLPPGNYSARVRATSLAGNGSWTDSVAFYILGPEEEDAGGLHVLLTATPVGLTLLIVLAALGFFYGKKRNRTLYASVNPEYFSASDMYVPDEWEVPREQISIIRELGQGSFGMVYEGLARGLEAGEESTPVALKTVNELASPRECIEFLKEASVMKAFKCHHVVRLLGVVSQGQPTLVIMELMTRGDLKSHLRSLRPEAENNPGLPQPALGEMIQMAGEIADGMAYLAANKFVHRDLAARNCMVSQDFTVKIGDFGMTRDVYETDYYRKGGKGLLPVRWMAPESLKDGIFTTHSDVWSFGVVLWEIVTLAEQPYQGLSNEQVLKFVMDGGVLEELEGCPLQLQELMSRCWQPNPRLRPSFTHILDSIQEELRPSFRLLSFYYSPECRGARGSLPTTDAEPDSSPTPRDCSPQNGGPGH

SMILES | residual activity [1] [%] | residual activity [2] [%] | residual activity [3] [%] | residual activity [4] [%] | residual activity [5] [%] | residual activity [6] [%] | residual activity [7] [%] | residual activity [8] [%] | residual activity [9] [%] | residual activity [10] [%] | residual activity [11] [%] | residual activity [12] [%] | residual activity [13] [%] | residual activity [14] [%] | residual activity [15] [%] | residual activity [16] [%] | residual activity [17] [%] | residual activity [18] [%] | residual activity [19] [%] | residual activity [20] [%]
CN(C)S(=O)(=O)c1ccc2c(c1)/C(=C/c1cc3c([nH]1)CCCC3)C(=O)N2 | 60 | 88 | 91 | 93 | 100 | 63 | 93 | 88 | 95 | 9 | 0 | 19 | 17 | 85 | 77 | 23 | – | – | – | –
COc1ccc2c(c1)c(C1=C(c3c[nH]c4ccccc34)C(=O)NC1=O)cn2CCCN(C)C | 24 | 69 | 49 | 101 | – | – | 100 | 73 | 71 | 81 | 75 | – | – | 122 | 67 | 101 | 82 | 80 | 64 | 97
O=C(c1ccccc1)c1ccc(N2CCOCC2)cc1O | 77 | 95 | 99 | – | – | – | – | – | – | – | 89 | 117 | 93 | 131 | 75 | – | 93 | – | – | –
CC(C)c1nn(-c2c(Cl)cccc2Cl)c2nc(Cc3ccc(OCCO)cc3)[nH]c(=O)c12 | 63 | 94 | 86 | 105 | 109 | 100 | 85 | – | 99 | 103 | 84 | 104 | 91 | – | – | 98 | 107 | 99 | 90 | 102
CCCCc1c(-c2ccc(O)cc2)[nH]c2nccnc12 | 35 | 91 | 46 | 65 | – | – | – | – | – | 52 | 53 | 71 | 26 | – | – | 93 | 66 | 90 | 81 | –
COc1cc2nccc(Oc3ccc(NC(=S)NC(=O)c4ccccc4C)cc3)c2cc1OC | 48 | 78 | 77 | 87 | – | – | 92 | 138 | 92 | 79 | 67 | 96 | – | 121 | 74 | 79 | 73 | – | – | 97
Nc1ncnc2c1c(-c1ccc(Oc3ccccc3)cc1)cn2C1CCCC1 | 54 | 76 | 72 | 100 | – | 91 | 96 | 109 | 50 | 83 | 74 | 94 | – | 114 | 15 | 58 | 58 | 104 | 103 | 90
CCCC(=O)Oc1ccc2[nH]c(C(=O)c3cc4ccccc4[nH]3)cc2c1 | 59 | 79 | 93 | 93 | – | 93 | 107 | 77 | 89 | 85 | 69 | – | – | 134 | 80 | 105 | 90 | 104 | 100 | 90
CCN1/C(=C/C(C)=O)Sc2ccc(OC)cc21 | 51 | – | – | – | – | – | – | – | – | – | – | – | – | – | – | – | – | – | – | –
COc1cc2c(cc1OC)-c1n[nH]c(Nc3cccc(F)c3)c1C2 | 43 | 78 | 66 | – | 101 | 110 | – | – | – | 73 | 68 | 76 | 34 | 99 | – | – | – | 109 | 112 | –
COc1cc2ncnc(Nc3cccc(Cl)c3)c2cc1OC | 59 | 100 | 103 | 115 | – | – | 110 | – | – | 84 | 35 | 64 | 5 | 105 | 102 | 100 | – | – | – | –
N#C/C(=C1/Nc2ccccc2S1)c1ccnc(NCCc2cccnc2)n1 | 40 | 96 | 69 | – | – | 83 | 127 | 137 | 83 | 80 | 70 | 80 | 31 | 132 | 63 | – | – | 113 | 71 | 98
Nc1n[nH]c2nc3ccccc3nc12 | 63 | 91 | 82 | – | 122 | 90 | – | – | – | 98 | 98 | 93 | 67 | 122 | 86 | – | – | 93 | 69 | –

Reference: ChEMBL document CHEMBL2218924, “A broad activity screen in support of a chemogenomic map for kinase signalling research and drug discovery” (Biochem J, 2013)
